Compound activity deposited in PubChem BioAssay by National Center for Advancing Translational Sciences (NCATS).
Cycloheximide cs: counter-screen for Shiga toxin inhibitors: cycloheximide protein synthesis inhibition; 300,000 compounds, 12% hits; cell reporter, cycloheximide protein synthesis inhibition counterscreen; max response, %; in the data active = max response mostly above about 13%, no sharp cut-off; inactive = mostly below about 14%; also: read at 38.3 µM for the half of the compounds with a filed dose; 0% is about no effect
HCV inh: HCV inhibition; Huh7.5.1 HCVcc-Cre infection, luciferase reporter, 44 h; Potency, µM (series often up to 41.8 µM), for inactives: top-dose activity change, negative = inhibition, hits mostly inhibitors; 340,000 compounds, 3.4% hits; also: potency is read from the fitted curve at half-maximal effect; % is scaled to controls: 0 for no effect and ±100 for the full control effect
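Infectious HCVcc-Cre (~0.5 moi) was added to cells just after compound, with cells seeded 4 h earlier at 1,000 per well. Luciferase activity after 44 h culture reported infection; substrate was incubated 15 min at room temperature before reading.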
HCMV inh: inhibitors of human cytomegalovirus | HFF cells, HCMV-luciferase reporter, 72 h; active compounds read low | activity change, negative = inhibition, % at 57.5 µM | 410,000 compounds, 4.5% hits; in the data active = activity change below about -60%; inconclusive = no clear call, values can overlap the other calls; inactive = above about -39%; also: % is scaled to controls: 0 for no effect and ±100 for the full control effect
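Compounds were evaluated in HFFs infected with an HCMV luciferase reporter virus (MOI 1 PFU/cell). Luciferase in lysates collected 72 h post infection served as the replication measure.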
Pf growth 96h: inhibits malaria parasite growth, 96 h; 320,000 compounds, 6.9% hits; Potency, µM (doses to about 28.7 µM), inactives show at the highest dose activity change, negative = inhibition, actives largely listed as inhibitors; P. falciparum luciferase reporter growth, 96 h; also: potency is read from the fitted curve at half-maximal effect; % is scaled to controls: 0 for no effect and ±100 for the full control effect
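Two-generation exposure (96 h) targets delayed-death phenotype. Reporter parasites carrying integrated firefly luciferase, in red cells at 2% hematocrit and 0.05% parasitemia final, kept at 37 C, 5% CO2; luminescence loss indicates inhibition.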
Pf growth 48h: inhibits P. falciparum growth in the first generation, 48 h | Potency, µM (series often up to 28.7 µM), without a hit: at the highest dose activity change, negative = inhibition, most hits filed as inhibitors | 310,000 compounds, 5.9% hits | P. falciparum luciferase growth in erythrocytes, 48 h; also: potency is read from the fitted curve at half-maximal effect; % is scaled to controls: 0 for no effect and ±100 for the full control effect
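Compounds are pin-transferred into medium, infected erythrocytes (2% hematocrit, 0.1% parasitemia final) are added, and plates sit one parasite generation at 37 C in 5% CO2. Detection reagent is then added and luminescence measured.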
Shiga inhibitor: blocks Shiga toxin action in Vero cells. 290,000 compounds, 9.2% hits. Vero cells, Shiga toxin protein synthesis inhibition reporter. inhibition, % at 38.7 µM; in the data active = inhibition mostly above about 28%, no sharp cut-off; inactive = mostly below about 43%; also: 0% is about no effect
An asterisk follows results filed as active; ? = inconclusive; / = no result shown. Compounds with a hit are over-represented: about 21% of the library has one in this group of screens. Unless noted, calls follow the shape of the dose curve; as a rule, active = well fitted inhibition curve with a large enough effect; inconclusive = small, poorly fitted or top-dose-only effect, or another doubt; inactive = no such curve, though single readings can be large or run the other way.

SMILES	Cycloheximide cs	HCV inh	HCMV inh	Pf growth 96h	Pf growth 48h	Shiga inhibitor
CO[C@H]1C([C@@]2(C)O[C@@H]2CC=C(C)C)[C@]2(CC[C@H]1OC(=O)/C=C/C=C/C=C/C=C/C(=O)O)CO2 (some centres not stated)	13	/	/	/	/	-7
CN(c1ccc(C(=O)N2CCN(Cc3ccccc3)CC2)cc1)S(=O)(=O)c1ccccc1	-4	?	?	?	-8%	-2
CCC(CC)c1nnc(NC(=O)c2ccc3c(c2)OCO3)s1	19*	7%	116	16%	35%	62*
CCCCCCCN1C2=NCCN2c2ccccc21	-3	?	0	?	?	-7
c1ccc(CNCCNCc2ccccc2)cc1	-4	/	10	?	-7%	-4
NC(=O)Cc1nc(-c2ccccc2)cs1	6	14%	-22	?	16%	-2
COc1cc(C(=O)NC2CC(=O)N(c3cccc(F)c3)C2)cc(OC)c1OC (configuration not stated)	/	/	43	/	/	/
CCOc1cccc(C(=O)Nc2ccccc2C(=O)N2CCOCC2)c1	-1	/	-97*	23%	?	-4
O=c1[nH]c(=O)n(-c2ccccc2)c(O)c1/C=C1/C(c2ccccc2)=Nc2ccccc21	48*	?	36	9.3µM*	?	30*
COc1ccccc1NC(=O)c1nn(C)c2c1CS(=O)(=O)c1ccccc1-2	/	/	6	/	/	/
CC(C)(C)C(=O)NC1=NCCS1	-2	-6%	-12	1.5µM*	10%	-16
COc1ccc(CCNC(=O)Cn2nnc(-c3ccc(N(C)C)cc3)n2)cc1OC	16	?	-2	4.1µM*	24%	29
COc1ccc(/C=N/NC(=O)c2cc(-c3cccn3C)n[nH]2)cc1OC	-3	-22%	-25	1.9µM*	13µM*	-12
CCc1cc(=O)oc2cc(C)cc(OCC(=O)NCCCN3CCOCC3)c12	8	2%	-14	49%	27%	-8
Cc1ccc(NC(=O)CCc2ccc(C)o2)c(Br)c1	29*	-21%	-11	?	50%	31*
Cc1ccc2c(c1)c1c(n2CC(O)Cn2c(C)nc3ccccc32)C(=O)CCC1 (configuration not stated)	-2	-22%	9	2%	15µM*	-4
O=C(Nc1ccc(F)cc1F)N1CCCC(c2nc(-c3ccc(F)cc3)no2)C1 (configuration not stated)	23*	?	?	43%	30%	41
CCOc1ccc(-n2c(Cc3cc(=O)[nH]c(=O)[nH]3)nnc2SCC(=O)NC2CCCC2)cc1	-1	-1%	27	10µM*	/	11
O=C(CSc1nc2c([nH]c3ccccc32)c(=O)n1-c1ccc(F)cc1)N1CCCc2ccccc21	/	/	22	/	/	/
CC1(C)CC(/C=C/c2ccccc2)=Nc2ccccc2N1	52*	-19%	-78*	?	?	83*
COc1cc(/C=C2/C(=N)N3N=C(C(C)C)SC3=NC2=O)ccc1OS(=O)(=O)c1ccccc1	8.7*	8%	19	3%	3%	49
CC(=Nc1ccccc1C)C1=C(O)CSC1=O	1	-8%	27	/	12%	-6
CCOc1ccc(NC(=O)CC2C(=O)N(c3cccc(OC)c3)C(=O)N2CCOC)cc1 (configuration not stated)	0	-4%	8	14%	-4%	-20
COc1ccccc1N1CCN(C(=O)c2ccc(CSc3ccccc3)cc2)CC1	5	-15%	-92*	6%	-26%	15
CCOc1ccccc1C(=O)Nc1cc(C(=O)NCC(C)C)ccc1Cl	9	/	/	1.7µM*	7.4µM*	12
SMILES	Cycloheximide cs	HCV inh	HCMV inh	Pf growth 96h	Pf growth 48h	Shiga inhibitor
NC(=O)OC[C@@H]1[C@H](NC(=O)/C(=N/OCC(=O)O)c2csc(N)n2)C(=O)N1S(=O)(=O)O	/	/	/	0.43µM*	?	/
Cc1ccc(C)c(N2CCN(C(=O)C(C)n3c(C)c4cnn(-c5ccccc5)c(=O)c4c3C)CC2)c1 (configuration not stated)	/	/	-11	/	/	/
Cc1cc(C)c(C#N)c(SCC(=O)Nc2nonc2N)n1	29*	-8%	21	21%	23%	72*
Nc1cc(C2CCCC2)nn1-c1ccccc1	46*	-8%	-37	138%	125%	104*
CCc1nc(CNC(=O)C2CCC(=O)N(CCc3cccc(F)c3)C2)no1 (configuration not stated)	9	12%	-1	?	20%	36
O=C(CN1CCCCC1)NCC(=O)Nc1ccc(F)c(F)c1F	/	14%	-6	-2%	3%	/
C=CCn1c(/N=C/c2ccc(OC)cc2)nc2ccccc21	-2	12%	/	-13%	11%	1
Cc1ccc(NC(=S)NNC(C)(C)C)cc1	34*	-2%	?	5.9µM*	13µM*	41*
CC1=CC(C)(C)N2C(=O)C3(C(C#N)=C(N)OC4=C3C(=O)CCC4)c3c(C)c(C)cc1c32 (configuration not stated)	-1	4%	-7	33%	-26%	-13
Nc1c(S(=O)(=O)c2ccccc2)c2nc3ccccc3nc2n1Cc1ccco1	-5	?	/	12µM*	?	-32
COc1ccc(-c2noc(C3CCCN(C(=O)c4c(F)cccc4F)C3)n2)cc1OC (configuration not stated)	12	-12%	69	1%	-23%	/
Cc1cc(C(=O)NC2CCCc3c2cnn3-c2ccccc2F)nc(C)n1 (configuration not stated)	1	/	-21	0%	-8%	18
CC(=NCCc1c[nH]c2ccccc12)c1c(O)n(Cc2ccccc2)c(=O)[nH]c1=O	1	?	?	?	?	-11
Cc1cc(C)[n+](C)n1CC(O)Cn1c2ccccc2c2ccccc21 (configuration not stated)	-1	-9%	?	21%	0.59µM*	19
CCS(=O)(=O)n1nc(-c2ccc(OC)cc2)nc1N	23*	-1%	15	70%	76%	23
CSc1cccc(CN2CCC(CCC(=O)NC3CC3)CC2)c1	-1	2%	34	-13%	8%	-5
COc1cccc(N2CCN(C(=O)c3cc4cc5cc(C)ccc5nc4s3)CC2)c1	/	/	9	/	/	/
COc1ccccc1NC(=O)c1cnc2n(c1=O)CCS2	8	1%	19	?	43%	17
CC(=O)N1CC(C)Sc2ccc(S(=O)(=O)NCCc3cccc(C)c3)cc21 (configuration not stated)	-6	?	?	1%	2%	5
COc1cccc(-c2nc(C(N)=O)c3[nH]c(=O)n(-c4cccc(Cl)c4)c3n2)c1OC	-3	-18%	?	?	15µM*	13
Cc1nn(Cc2ccccc2)c(Cl)c1/C=C/C(=O)OC(C)C(=O)N1CCCC1 (configuration not stated)	5	-21%	-25	3.7µM*	1.7µM*	2
O=S(=O)(Nc1nc2ccccc2nc1NCc1ccco1)c1ccc(F)cc1	-1	1%	-31	12%	5%	-8
Cc1ccc(OCC(=O)Nc2nc(-c3ccccn3)cs2)c(C)c1	/	1%	/	?	-18%	/
O=C(CN1CCN(S(=O)(=O)c2ccccc2Cl)CC1)NCC1(N2CCOCC2)CCCCC1	/	-4%	-27	?	12µM*	/
